# PubChem BioAssay AID2410 (Southern Research Specialized Biocontainment Screening …, 2010)
# Screen size: about 2,500 compounds; about 2,100 (84%) were called active. So high a share suggests a set chosen from earlier hits. The list is a sample of the results. Measured potencies and affinities stand elsewhere. Values without a mark were called inactive.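 The calls were made as follows: active = toxic compounds, whose cell viability fell below 70% of untreated control cells; inactive = the rest.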
# Test: HEp-2 cell cytotoxicity, dose response, cytotoxicity control for RSV inhibitor project, HTS (AID 2410);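 also: cells exposed to compound for six days before readout; 100% = median signal of untreated cell control wells on each plate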
# Conditions: HEp-2 viability, luminescence, cytotoxicity counter-screen; series mostly up to 50 µM; viability: at the top concentration
row,SMILES,viability
1,CCC(CC)NC(=O)COC(=O)c1ccc(NS(=O)(=O)c2ccc3c(c2)OCCO3)cc1,93.9%
2,CCOC(=O)c1cc(CC)sc1NC(=O)c1ccc2c(c1)OCCO2,78.4%
3,Cc1cccc(Nc2nc(OCC#N)nc(N(C)C)n2)c1,99.8%
4,Cc1ccc(S(=O)(=O)N2CCN(CCO)CC2)cc1-c1nnc2c3ccccc3c(C)nn12,110%
5,Cc1ccnc(NS(=O)(=O)c2ccc(NC(=O)Cc3ccccc3)cc2)n1,93.4%
6,Cc1ccc(C2=NN(C(=O)COc3ncnc4ccccc34)C(c3ccco3)C2)cc1 (stereo unspecified),103%
7,O=C1CN2C(=Nc3ccc(Cl)cc3C2c2ccccc2)CN1 (stereo unspecified),90.6%
8,O=C1CC(Sc2nnc(-c3ccccc3)o2)C(=O)N1c1ccccc1 (stereo unspecified),93.9%
9,CN(CCO)c1nc(N)c2c(N)nc3c(c2c1C#N)CC(=O)N3Cc1cccs1,101%
10,Clc1cccc(Nc2ncnc3c2cnn3-c2ccccc2)c1,84%
11,CCOc1ccc2nc(NC(=O)Cc3cccs3)sc2c1,96.1%
12,Cc1ccc2nc(NC(=O)CCn3c(=O)sc4ccccc43)sc2c1,75.8%
13,COc1cc(NC2c3ncccc3C(=O)N2Cc2ccco2)cc(OC)c1OC (stereo unspecified),94.1%
14,Cc1ccc(-n2nc3c(=O)n(CCCC(=O)NCC(C)c4ccccc4)nc(C)c3c2C)cc1 (stereo unspecified),75.8% [at 25 µM]
15,CC(C(=O)N=Nc1c(O)[nH]c2ccccc12)n1cnc2ccccc2c1=O (stereo unspecified),70.9%
16,CCOC(=O)Cc1nnc(Nc2ccc(C)cc2)c2ccccc12,84.4%
17,COC(=O)c1c(NC(NC(=O)C(C)(C)C)C(Cl)(Cl)Cl)sc2c1CCC2 (stereo unspecified),84.3%
18,Cc1ccc(OCc2ccc(Br)cc2)c([N+](=O)[O-])n1,104%
19,COc1ccc(CNC(=O)CCCn2nc(C)c3c(C)n(-c4ccc(C)cc4)nc3c2=O)cc1,93.4%
20,O=C(CSc1nc2nc3c(cc2c(=O)n1-c1ccccc1)CCCC3)Nc1cccc2ccccc12,85%
21,Nc1c2c(nc3sc4c(c13)CCCC4)-c1ccccc1CC2,77.7%
22,Cc1noc(C)c1C(=O)OC(C)C(=O)Nc1ccc(S(=O)(=O)NC(C)C)cc1 (stereo unspecified),86.2%

row,SMILES,viability
1,CCCCc1cc(=O)oc2c3c(cc(OCC(=O)N4CCC[C@H]4C(=O)O)c12)OC(C)(C)CC3,106%
2,Cc1cc(C)c2c(n1)sc1c(N3CCCCC3)ncnc12,118%
3,COc1ccc(Cl)cc1NS(=O)(=O)c1c(C)[nH]c(C)c1C(=O)N1CCCCC1,93.7%
4,COc1ccc(N(CC(=O)NC2CCCC2)C(=O)c2ccc(C)s2)c(OC)c1,81.1%
5,CCCc1c(C(=O)Nc2ccc(C(F)(F)F)cc2)cnn1-c1ccccc1,90.4%
6,Cc1cc(C)c(C)c(C(=O)CSc2nnc(-c3ccc4[nH]c(C)c(C)c4c3)o2)c1C,75.9%
7,Cc1c(NC(=O)CN2C(=O)c3ccccc3C2=O)c(=O)n(-c2ccccc2)n1C,104%
8,C/C(N)=C(/C#N)C(=O)COC(=O)CNS(=O)(=O)c1ccc2ccccc2c1,112%
9,COc1ccc(S(=O)(=O)NCc2ccco2)cc1-c1nnc2c3ccccc3c(C)nn12,71%
10,O=c1cc(-c2ccc(O)c(O)c2)oc2c(C3O[C@H](CO)[C@@H](O)[C@H](O)[C@H]3O)c(O)cc(O)c12 (stereo partly specified),109%
11,COc1ccc(OC)c(-c2nc3c(C)n[nH]c(=O)c3[nH]2)c1,75.5%
12,COc1ccc2c(CC(=O)Nc3ccc(OC)c(NS(=O)(=O)c4ccc(F)cc4)c3)coc2c1,72.2%
13,COc1ccc(C(C)=O)cc1COc1ncnc2ccccc12,95.6%
14,Cc1ccc(-c2n[nH]c(=S)n2/N=C/c2ccncc2)cc1,103%
15,COCCNC(=O)c1cc2c(s1)-c1ccc(Cl)cc1SC2,94%
16,Clc1ccc(Nc2ccc3ccccc3n2)cc1,74.3%
17,Cc1cc2cc(C)c(NCCNC(=O)c3ccccc3F)nc2cc1C,89.4%
18,O=C(NC1=NCCS1)c1ccc(-c2ccc(Cl)cc2)o1,86.3%
19,CCOC(=O)N1CCN(C(=O)CSc2nnc(-c3ccc(C)c(C)c3)o2)CC1,80.2%
20,O/N=C/c1ccccc1OCc1ccc(Cl)cc1,75.7%
21,O=C(O)c1nn(CCOc2c(Cl)cccc2Cl)c(=O)c2ccccc12,103%
22,O=C(Nc1ccc(Cl)cc1Cl)C1=Cc2ccccc2OC1,77.9%

row,SMILES,viability
1,COc1ccc(C(=O)Nc2cccc3c2CCCC3)c(OC)c1,82.8%
2,O=C(O)c1ccc(N/N=C/c2cc(Br)cs2)cc1,70.8%
3,CCOc1cccc(C(=O)Nc2ccc(NC(=O)c3ccccc3)c(C)c2)c1,93.5%
4,CCOc1ccc(NC(=O)c2csc3c2CCCC3)cc1,94.3%
5,COc1ccc(CCNC(=O)c2ccc(N(C)S(=O)(=O)c3ccc(C)cc3)cc2)cc1,80.8%
6,COc1ccc2[nH]cc(C(=O)CN3CCN(C4CCCCC4)CC3)c2c1,97.3%
7,CC1(C)Cc2cccc(C(=O)Nc3ccc(F)cc3F)c2O1,102%
8,O=C1c2ccccc2C(=O)N1CC1c2ccccc2CCN1C(=O)C1CCCCC1 (stereo unspecified),97.2%
9,O=c1c2ccccc2nc(/C=C/c2ccc(Br)cc2)n1CCCO,79.9%
10,CC(=O)N1CCN(C2=NC(=O)/C(=C/c3ccc(OS(=O)(=O)c4ccccc4)cc3)S2)CC1,70.4%
11,CCn1nc(NC(=O)c2ccccc2)c2cc3cccc(C)c3nc21,91.7%
12,N#Cc1c(-c2c(Cl)cccc2Cl)noc1/C=C/Nc1ccc(C(=O)O)cc1,84.7%
13,Cc1csc2c(=O)sc(NC(=O)c3ccc(F)cc3)nc12,83.2%
14,Cc1[nH]c2ccccc2c1/C=N/Nc1ccc([N+](=O)[O-])cc1,71.8%
15,Cc1ccc(-c2nc(-c3cccnc3)no2)c(C)c1,74.2%
16,COc1ccc2nc(/C=N/NC(=O)[C@H](C)NC(=O)OC(C)(C)C)ccc2c1,73.2%
17,CC(=O)Nc1cccc(-c2csc(Nc3cccc(C)n3)n2)c1,75%
18,CCOC(=O)c1cccc(NC(=O)Nc2cc(OC)ccc2OC)c1,108%
19,N=C1SCC(=O)N1c1nc(-c2ccccc2)cs1,70%
20,CS(=O)(=O)c1ccccc1C(=O)Nc1ccc(-c2nc3ccccc3o2)cc1,77%
21,CSc1nnc(-c2ccc(Cl)cc2Cl)o1,94.3%
22,CCOc1ccc2nc3c(cc2c1)CN(CCCO)C(=NCCOC)S3,83.7%

row,SMILES,viability
1,O=[N+]([O-])c1ccc2c(c1)nnn2-c1ccccc1,106%
2,CCN(CC)c1nc(Nc2ccc(Cl)cc2)nc(OCC#N)n1,83.7%
3,Cn1c(=NC(=O)C2CC2)sc2cc(F)cc(F)c21,81%
4,COC(=O)c1ccc2[nH]ccc2c1,109%
5,CC1CCCN(C(=O)CCNS(=O)(=O)c2ccc(Br)cc2)C1 (stereo unspecified),74.2%
6,c1ccc(-c2nn3c(Cn4nnc5ccccc54)nnc3s2)cc1,82.3%
7,c1coc(-c2nn3c(Cn4nnc5ccccc54)nnc3s2)c1,92.8%
8,CCOC(=O)Cc1c(C)c2ccc(N(CC)CC)cc2oc1=O,92.8%
9,Cc1c(Cc2ccccc2)c(=O)oc2cc(O)cc(O)c12,75.1%
10,CNc1oc(/C=C/c2cccc(OC)c2)nc1C#N,105%
11,N#Cc1c(N2CCOCC2)nsc1-c1ccc(C(F)(F)F)cc1,89.6%
12,Cc1ccc(-c2nc3cc(N)ccc3o2)cc1Br,88.8%
13,COC(=O)c1sccc1NC(=O)c1ccccc1F,98.8%
14,O=C(NCCN1CCN(C(=O)C(c2ccccc2)c2ccccc2)CC1)C(=O)Nc1ccccc1,94.3%
15,COc1cc(N)c(Cl)cc1NC(=O)c1ccccc1,98.5%
16,Cc1nn2c(N)c(C#N)cnc2c1-c1ccccc1,76.8%
17,Cc1ccc(Nc2nc(N)c([N+](=O)[O-])c(N3CCOCC3)n2)cc1C,86.4%
18,C[C@@H]1CN(C(=O)c2nc3ccc(Cl)cn3c2CN2CCc3sccc3C2)C[C@H](C)O1,80.6%
19,CN(CC(=O)NCc1ccc(F)cc1)S(=O)(=O)c1cccc2nsnc12,77.8%
20,CCN(c1ccccc1)S(=O)(=O)c1ccc(Cl)c(NC(=O)c2ccc(=O)[nH]n2)c1,81.7%
21,CSc1ncc(Cl)c(C(=O)Nc2ccccc2Br)n1,84%
22,C/C(N)=C(/C#N)C(=O)COC(=O)c1ccncc1,92.3%

row,SMILES,viability
1,C=CCC1(C#N)C(=S)NC(C)=C(C(=O)OCC)C1c1ccccc1 (stereo unspecified),73.7%
2,CNC(=S)N/N=C(\C)c1ccc(-n2ccnc2)cc1,71.6%
3,Cc1ccc(-n2c(-c3cccnc3)n[nH]c2=S)c(C)c1,103%
4,COc1cc(-c2nc3c(c(C)nn3-c3ccccc3)c3cc(OC)c(OC)cc23)ccc1O,83.3%
5,COc1ccc(/C=C/C(=O)NCc2nc3ccccc3[nH]2)cc1OC,71.4%
6,CC(C(=O)NCCc1ccc(Cl)cc1)n1c(=O)c2cccn2c2cccnc21 (stereo unspecified),101%
7,O=[N+]([O-])c1ccc(N/N=C/c2cccnc2)cc1,95.9%
8,COc1ccc(C2Nc3cc(OC)ccc3-n3cccc32)cc1 (stereo unspecified),82.6%
9,COc1ccc(-c2cc(C(=O)Nc3nc4c(C)cccc4s3)c3ccccc3n2)cc1OC,75.3%
10,CCCNC(=O)N1CCN(c2nc(C(C)C)c3c(c2C#N)CC(C)(C)OC3)CC1,97.5%
11,Cc1cccc2nc(COc3ccc(Cl)c4cccnc34)cn12,73%
12,CC(C)(C)N1C(=O)[C@H]2[C@@H](c3ccc(Br)cc3)N3C(=O)N(c4cccc(Cl)c4)C(=O)[C@@]3(Cc3ccccc3)[C@H]2C1=O,79.2%
13,O=C1[C@H]2[C@@H](c3ccc(F)cc3)N3C(=O)N(c4ccc(Br)cc4)C(=O)[C@@]3(Cc3ccc(Cl)cc3)[C@H]2C(=O)N1C1CCCCC1,93.4%
14,O=C1[C@H]2[C@@H](c3ccc(Cl)cc3)N3C(=O)N(c4cccc(Br)c4)C(=O)[C@@]3(Cc3ccc(Cl)cc3)[C@H]2C(=O)N1C1CCCCC1,73.5% [at 12.5 µM]
15,O=c1c2ccccc2oc2ccc(-c3ccc4[nH]ccc4c3)cc12,84.9%
16,COc1ccc2oc(-c3ccco3)cc(=O)c2c1,75.1%
17,O=C1C2CCCN2c2ccc(S(=O)(=O)N3CCOCC3)cc2N1Cc1ccccc1F (stereo unspecified),92.7%
18,O=C(c1ccc(F)cc1)N1CCN2C(=O)c3ccccc3C12c1ccccc1 (stereo unspecified),91.1%
